NPR1 antag = antagonists of human natriuretic peptide receptor Npr1. AID 1347048. Potency, µM (doses to about 46.3 µM), most hits filed as inhibitors. 76,000 compounds, 1.6% hits. P16066. HEK293 hNpr1 GloSensor cGMP, ANP-stimulated luminescence; calls by dose curve; also: nearly all actives have a fitted effect of over 60% in size
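HEK293 cells stably expressing human Npr1 and cGMP GloSensor pGS-40F, loaded 2 h with 2% GloSensor reagent, given compound 30 min at room temperature. Luminescence read before and 20 min after 0.1 nM hNppA.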
HEK cytotox = cytotoxic compounds in HEK 293 cells; HEK 293 viability, ATP luminescence (CellTiter-Glo), 48-72 h; Potency, µM (highest dose often 115 µM), usual class: inhibitors; 94,000 compounds, 6.6% hits; AID 1345083; also: nearly all actives have a fitted effect of over 60% in size
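qHTS cytotoxicity; HEK 293, 250 cells/well; compound pinned; 48 or 72 hr, 37 degree Celsius, 5% CO2, 95% humidity; CellTiter-Glo, 10 min RT; luminescence (ATP).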
FLuc inh = inhibitors of firefly (Photinus pyralis) luciferase; P08659; purified P. pyralis luciferase, luminescence, biochemical; AID 1347043; Potency, µM (highest dose often 115 µM), most hits filed as inhibitors; 76,000 compounds, 2.5% hits; also: nearly all actives have a fitted effect of over 65% in size
Target sequence (P08659 whole entry, looked up): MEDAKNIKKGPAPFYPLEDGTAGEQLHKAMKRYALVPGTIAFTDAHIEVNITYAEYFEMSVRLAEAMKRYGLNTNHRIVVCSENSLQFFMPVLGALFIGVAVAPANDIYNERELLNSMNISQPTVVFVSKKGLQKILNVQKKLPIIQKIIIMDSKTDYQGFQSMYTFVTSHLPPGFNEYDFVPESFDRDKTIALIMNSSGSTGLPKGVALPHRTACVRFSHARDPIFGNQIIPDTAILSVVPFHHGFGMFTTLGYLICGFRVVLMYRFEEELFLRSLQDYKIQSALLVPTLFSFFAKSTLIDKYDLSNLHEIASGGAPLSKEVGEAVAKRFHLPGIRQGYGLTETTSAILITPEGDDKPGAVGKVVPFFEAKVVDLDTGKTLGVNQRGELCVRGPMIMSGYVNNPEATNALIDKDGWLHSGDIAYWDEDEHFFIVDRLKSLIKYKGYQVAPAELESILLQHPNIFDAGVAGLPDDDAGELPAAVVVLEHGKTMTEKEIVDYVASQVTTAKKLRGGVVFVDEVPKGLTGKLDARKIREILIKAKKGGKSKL
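Cell-free enzyme assay, 10nM P. pyralis luciferase, luciferin and ATP each at 10uM. Inhibition profiled over a 6-point titration, read as luminescence.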
3T3 cytotox = kills NIH 3T3 cells; AID 1345082; 94,000 compounds, 4.3% hits; NIH 3T3 viability, CellTiter-Glo ATP luminescence, 48-72 h; Potency, µM (highest dose often 96.7 µM), usual class: inhibitors; also: nearly all actives have a fitted effect of over 55% in size
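Cytotoxicity was measured by CellTiter-Glo ATP luminescence after 48 or 72 h compound exposure at 37 °C. Mouse NIH 3T3 fibroblasts were seeded at 400 cells/well and dosed by 23 nL pin transfer.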
Each line names hits and unclear results; the compound was inactive in the other large screens. A selection: hits, their analogues and other compounds. The true share with any hit is near 11%. Unless noted, calls follow the shape of the dose curve; as a rule, active = well fitted curve in the direction sought with a large enough effect; inconclusive = small, poorly fitted or top-dose-only effect, or another doubt; inactive = no such curve, though single readings can be large; an effect the other way counts as inactive or inconclusive.

O=c1ncn(CC2CC2)c2ccc(-c3ccc(Cl)cc3)nc12	3T3 cytotox inconclusive
O=C(C1CC=CCC1)N1CCc2[nH]nc(-c3ccc(C(F)(F)F)cc3)c2C1 (stereo not given)	HEK cytotox 25.1µM, 3T3 cytotox inconclusive
COCc1ccc2c(c1)c(OC(C)(C)C(=O)NCCN(C)C)nn2Cc1ccccc1	3T3 cytotox 89.1µM
COc1ccc(CC(=O)N2CCN(c3nccc(Nc4ccc(OC)cc4)n3)CC2)cc1	HEK cytotox inconclusive (no result: NPR1 antag, FLuc inh)
Cc1cccc(-n2nc(-c3c(C)nc4scc(CC(=O)N5CCCC5)n4c3=O)cc2C)c1	none
COc1ccc(CNC(=O)CC2CCCCN(C)C2=O)c(OC)c1 (stereo not given)	none
O=C(Cc1c[nH]c2ncc(-c3ccccc3)cc12)N1CC[S+](=O)([O-])CC1	FLuc inh inconclusive, 3T3 cytotox inconclusive
COc1ccccc1-c1cc2c(ccn2C)c(C(=O)NCCN2CCNC2=O)n1	3T3 cytotox 100µM
CCOc1ccccc1C1NC(=O)N(CC(=O)Nc2c(C)cccc2CC)C2=C1C(=O)OC2 (stereo not given)	none
CCCCN(C)C(=O)CCC1CCN(c2cc(NC3CC3)ncn2)CC1	NPR1 antag 18µM, HEK cytotox 32µM, 3T3 cytotox inconclusive
O=C(c1ccoc1)N1CC[C@@H]2[C@@H](CCC(=O)N2CCc2cnc[nH]2)C1	none
Cc1cc2ncc(C(=O)NCC(F)F)cn2n1	none (no result: NPR1 antag, FLuc inh)
C=CCn1cc2c3c(cccc31)[C@H](CC(C)C)N[C@H](C(=O)NCc1ccc(F)cc1)C2	HEK cytotox inconclusive, 3T3 cytotox inconclusive
COc1ccc(C(=O)N2CC(Oc3ccc(F)cc3C)C2)cc1	HEK cytotox inconclusive, 3T3 cytotox inconclusive
CC1=C[C@@H](CN2CCN(C)CC2)[C@H](C(C)C)C[C@H]1Cc1nnc(-c2ccc(N(C)C)cc2)o1	HEK cytotox 22µM, 3T3 cytotox 40µM
CC(C)CNC(=O)c1ccc2c(c1)NC(C)(COc1ccc3[nH]ccc3c1)CO2 (stereo not given)	HEK cytotox inconclusive, 3T3 cytotox 89µM
Cn1nc(C(=O)N2CCCN(c3cc(-c4ccc(Cl)cc4)[nH]n3)CC2)c2ccccc21	HEK cytotox 39.8µM, 3T3 cytotox inconclusive
CC(=O)N1Cc2ccccc2CC2(CCN(Cc3ccncc3)C2)C1 (stereo not given)	none (no result: NPR1 antag, FLuc inh)
CC1=C[C@@H](CN2CCOCC2)[C@H](C(C)C)C[C@H]1Cc1nnc(-c2ccccc2)o1	HEK cytotox 89µM, 3T3 cytotox inconclusive
CCNc1nccc(N2CCC(CC(=O)NCc3ccccc3F)CC2)n1	HEK cytotox 40µM, 3T3 cytotox inconclusive
COC(CNc1nc(-c2ccccn2)nc2c1c(C)nn2C)c1cccs1 (stereo not given)	HEK cytotox 31.6µM, 3T3 cytotox 25.1µM
COc1cccc(-c2ccc(C(=O)N3CCC(NC(=O)C(C)(C)C)CC3)cc2)c1	HEK cytotox inconclusive, 3T3 cytotox 39.8µM (no result: NPR1 antag, FLuc inh)
Cc1ccc(S(=O)(=O)N2CCC(CC(=O)NCc3ccccc3)C2)cc1F (stereo not given)	none
CC1(C(=O)NCC2CC2)COCc2cnc(Nc3ccccc3)nc21 (stereo not given)	HEK cytotox inconclusive
O=C(NCc1cccnc1)c1ccc2nnc(-c3cc(C(F)(F)F)cc(C(F)(F)F)c3)n2c1	none (no result: NPR1 antag, FLuc inh)
O=C(O)C1(c2ccccc2)CCN(S(=O)(=O)c2ccccc2)CC1	3T3 cytotox 79.4µM (no result: NPR1 antag, FLuc inh)
O=C(c1ccc(Cl)cc1)N1CC2(CCCN(Cc3ccc(Cl)cc3)C2)Cc2ccccc21 (stereo not given)	HEK cytotox inconclusive, 3T3 cytotox 32µM (no result: NPR1 antag, FLuc inh)
Cc1ccc(C(=O)N[C@H]2C[C@@H](c3nc(-c4ccc5c(c4)OCO5)no3)N(C)C2)cc1	HEK cytotox inconclusive, 3T3 cytotox 79µM
COc1cccc(-c2ccc(C(=O)N3CCC(NC(=O)Cc4cccc(Cl)c4)CC3)cc2)c1	HEK cytotox 25.1µM, 3T3 cytotox inconclusive (no result: NPR1 antag, FLuc inh)
CNS(=O)(=O)CCNc1nc(-c2ccccn2)nc2c1c(C)nn2C	none
COc1ccc(CN2CC(Oc3ccc(F)cc3C)C2)cc1	HEK cytotox 71µM, 3T3 cytotox 40µM
COc1ccc(CNC[C@H]2O[C@H](Cc3cc(-c4cccc(O)c4)on3)CC[C@@H]2O)cc1	HEK cytotox inconclusive, 3T3 cytotox inconclusive
CCc1nc(NCc2cn[nH]c2-c2ccc(Cl)cc2)c2cnn(C)c2n1	HEK cytotox inconclusive, 3T3 cytotox 44.7µM
O=C(C1CCCN1C(=O)Nc1ccccc1)N1CCC(c2ccccc2)CC1 (stereo not given)	none (no result: NPR1 antag, FLuc inh)
Cc1cccc2nc(C(=O)N3CCC4(CC3)CC(c3ccccc3)CN(C)C4)cn12 (stereo not given)	HEK cytotox inconclusive
COCCN1CCCN(C(=O)c2cccc(Cl)c2)c2ccccc21	HEK cytotox 44.7µM, 3T3 cytotox inconclusive
CCN1C(=O)C2CC3(CCN(C4CCCCC4)CC3)CN2C1=O (stereo not given)	none (no result: NPR1 antag, FLuc inh)
CCN(CC)C(=O)N1CCC(n2c(C)cnc2C2CCOCC2)CC1	none
O=C(NCCCc1ccccc1)c1cc(-c2ccccc2)c2nncn2n1	HEK cytotox 44.7µM, 3T3 cytotox inconclusive (no result: NPR1 antag, FLuc inh)
O=C(NCCCN1CCc2ccccc2C1)C1CCCCC(=O)N1Cc1ccccc1 (stereo not given)	none
c1cnc2nc([C@H]3CCN(C4CCCCC4)C3)[nH]c2c1	FLuc inh 28µM
COc1ccc(CN2C[C@@H](F)[C@@H](OCc3nc4ccccc4n3C)C2)cn1	none
Cn1cc(C(=O)N2CCC(N(Cc3ccccc3)C3CCOCC3)CC2)cn1	none
COc1cccc(CN2CCc3c(cc(C(=O)Nc4ccccc4OC)n3C)C2)c1	HEK cytotox 40µM, FLuc inh 16µM, 3T3 cytotox inconclusive
CN(C(=O)c1ccc2nc(-c3ccc(F)cc3)cn2c1)C1CCOCC1	HEK cytotox inconclusive, FLuc inh 32µM
CN(Cc1cccc(N2CCN(C(=O)OC(C)(C)C)CC2)c1F)[S+](C)(=O)[O-]	HEK cytotox 79µM, 3T3 cytotox inconclusive (no result: NPR1 antag, FLuc inh)
O=C(NCC(F)(F)F)c1ccc2nnc(-c3cncc(Cl)c3)n2c1	none (no result: NPR1 antag, FLuc inh)
Cc1ccc2nc([C@H]3CCN(Cc4ccc(S(C)(=O)=O)cc4)C3)[nH]c2c1	HEK cytotox 79µM
Cc1cccc2c1O[C@H]1[C@H](CO)CN([S+](=O)([O-])Cc3ccccc3)[C@@H]21	HEK cytotox 79µM, 3T3 cytotox inconclusive (no result: NPR1 antag, FLuc inh)
N#Cc1ccc(S(=O)(=O)N2C[C@@H](Oc3ccccc3)C[C@H]2C(=O)N2CCOCC2)cc1	none (no result: NPR1 antag, FLuc inh)
O=C(NCc1cccnc1)c1ccc(-c2ccc(N3CCSCC3)nc2)cc1	NPR1 antag 11µM, HEK cytotox 10µM, FLuc inh inconclusive, 3T3 cytotox 4.5µM
COc1ccc(C(=O)N[C@@H]2CN(Cc3ccccc3)C[C@H]2CN(C)C)cc1	HEK cytotox 5.62µM, 3T3 cytotox inconclusive (no result: NPR1 antag, FLuc inh)
